In the library only some 15% were active in any assay of this set; here they are far more common.
ELG1 repair inh: inhibitors of ELG1-dependent DNA repair in HEK293T cells | HEK293T ELG1-luciferase reporter, luminescence, 16 h; DNA damage induced by 5-fluorouridine | Potency, µM (top dose mostly 46.1 µM), without a hit: at the highest dose activity change, negative = inhibition, usual class: inhibitors | hit rate 2.3% among 330,000; also: nearly all actives have a fitted effect of over 55% in size
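DMSO vehicle served as the neutral condition. Each well held 2,000 cells given 5-fluorouridine plus compound; after 16 hr at 37 °C/5% CO2, ONE-Glo was added and luciferase measured 30 min later.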
RORgamma inh: inhibitors of mouse ROR gamma transcriptional activity; hit rate 5.4% among 310,000; AID 2551; Drosophila S2 Gal4-RORgamma UAS-luciferase reporter, 20 h; Potency, µM (titrated, usually from 53.6 µM), inactives show at the highest dose activity change, negative = inhibition, most hits filed as inhibitors; also: nearly all actives have a fitted effect of over 60% in size
Target sequence (P51450 whole entry, looked up, the tested form may be a part): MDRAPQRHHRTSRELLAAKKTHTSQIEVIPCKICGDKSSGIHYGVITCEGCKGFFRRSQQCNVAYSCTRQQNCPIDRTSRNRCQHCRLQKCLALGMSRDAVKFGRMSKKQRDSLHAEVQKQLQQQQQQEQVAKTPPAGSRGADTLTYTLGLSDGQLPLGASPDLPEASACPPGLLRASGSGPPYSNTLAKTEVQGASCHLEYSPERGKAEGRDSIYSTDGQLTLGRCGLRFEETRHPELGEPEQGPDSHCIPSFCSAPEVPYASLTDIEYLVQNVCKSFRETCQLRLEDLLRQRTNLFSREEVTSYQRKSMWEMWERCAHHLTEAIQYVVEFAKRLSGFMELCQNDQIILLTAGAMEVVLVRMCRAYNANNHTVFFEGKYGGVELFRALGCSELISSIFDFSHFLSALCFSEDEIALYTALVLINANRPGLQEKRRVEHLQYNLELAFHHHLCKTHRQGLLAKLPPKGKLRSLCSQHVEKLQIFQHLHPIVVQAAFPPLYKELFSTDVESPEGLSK
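Compounds are pin-transferred onto Drosophila Schneider cells expressing a copper-inducible Gal4–ROR gamma transactivation domain fusion. After 1 hr, copper sulfate is added to 700 uM final; luciferase is read 20 hr later.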
DT40 TDP1 no CPT: qHTS for Inhibitors of human tyrosyl-DNA phosphodiesterase 1 (TDP1): qHTS in cells in absence of CPT. Potency, µM (titrated, usually from 46.2 µM), without a hit: at the top dose activity change, negative = growth inhibition, most hits filed as inhibitors. hit rate 15% among 420,000. DT40 Tdp1-/- hTDP1 cells, no CPT, ATP luminescence, 48 h; also: nearly all actives have a fitted effect of over 55% in size
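Chicken DT40 Tdp1-/- cells stably complemented with human TDP1 were seeded at 400 cells/well with DMSO in place of 20 nM camptothecin. After compound pinning, cells grew at least 48 hr at 37 °C; viability read by CellTiter-Glo luminescence.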
ALOX12 inh: ALOX12 (human) lipoxygenase inhibition | P18054 | purified 12hLO, xylenol orange hydroperoxide absorbance | Potency, µM (top dose mostly 108 µM), for the others: at the highest dose activity change, negative = inhibition, usual class: inhibitors | hit rate 1.1% among 580,000
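Purified human 12hLO (150 nM final) in 25 mM Hepes, 0.01% Triton X-100, pH 7.0 was preincubated 15 min at room temperature with compound. Then 40 uM arachidonic acid was added, 30 min. Hydroperoxide was read by Fe-XO absorbance ratio 573/405 nm.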
TDP1 cell CPT: DT40-hTDP1 cell growth loss with CPT | chicken DT40 Tdp1-/-;hTDP1 cells + 20 nM CPT, ATP luminescence, 48 h | Potency, µM (titrated, usually from 46.2 µM), for the others: top-dose activity change, negative = growth inhibition, most hits filed as inhibitors | hit rate 12% among 420,000 | AID 686979; also: nearly all actives have a fitted effect of over 55% in size
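Chicken DT40 Tdp1-/- cells complemented with human TDP1, 400 cells/well, exposed to compounds plus 20 nM camptothecin for at least 48 h at 37 C; viability read as ATP content by CellTiter-Glo luminescence.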
Gal4-VP16 FLuc: Gal4-VP16 reporter inhibition counter-screen. Drosophila S2 Gal4-VP16 UAS-luciferase, luminescence, 20 h. hit rate 3.5% among 310,000. AID 2546. Potency, µM (highest dose often 53.6 µM), inactives show top-dose activity, negative = inhibition, actives largely listed as inhibitors;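 also: Gal4-VP16 expression switched on by copper sulfate through the metallothionein promoter; nearly all actives have a fitted effect of over 50% in size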
* hit, by the source's call; ? = inconclusive; · = no result given; [ ] = remark or other dose. Calls follow the shape of the dose curve; as a rule, active = well fitted curve in the direction sought with a large enough effect; inconclusive = small, poorly fitted or top-dose-only effect, or another doubt; inactive = no such curve, though single readings can be large; an effect the other way counts as inactive or inconclusive. % is scaled to controls: 0 for no effect and ±100 for the full control effect; potency is read from the fitted curve at half-maximal effect.

SMILES | ELG1 repair inh | RORgamma inh | DT40 TDP1 no CPT | ALOX12 inh | TDP1 cell CPT | Gal4-VP16 FLuc
O=C(O)C(Cc1ccccc1)C(C(=O)O)c1ccccc1 (configuration not stated) | · | · | · | -23.8% | · | ·
CN(C)C(=O)CN1CCN(c2nc(-c3ccccc3)nc3ccccc23)CC1 | · | · | · | 6.5% | · | ·
CC(C)c1ccc(C2C3=C(COC3=O)Nc3cc4c(cc32)OCO4)cc1 (configuration not stated) | 15.2% | 0.0% | 0.92µM* | 21.6% | 0.651µM* | -1.4%
COCCN1CCN(Cc2nc(C3(c4ccc(C)cc4)CCCC3)no2)CC1 | -2.2% | -13.3% | -26.8% | 3.2% | -4.1% | 5.8%
COCC1CN(S(=O)(=O)c2ccc3c(c2)CCC3)CC12CCNCC2 (configuration not stated) | · | · | · | 26.7% | · | ·
Cc1c2ccccc2c(CSC(=N)N)c2ccccc12 | · | 11.2µM* | · | ? | · | ?
O=C(COc1ncnc2ccccc12)Nc1ccc(Oc2ccccc2)cc1 | · | · | · | -3.6% | · | ·
COc1ccccc1CN(Cc1c(Cl)cccc1Cl)S(=O)(=O)c1ccc(Br)cc1 | · | · | 20.6µM* | 8.0% | 16.4µM* | ·
CCS(=O)(=O)Nc1ccc(C2(C(=O)NCC(C)C)CCCCC2)cc1 | · | · | · | 48.7% | · | ·
COC(=O)CNc1nc(-c2cccnc2)nc2ccccc12 | -11.2% | 14.1% | -5.9% | 2.6% | -27.2% | -14.0%
COn1c(=O)c(-c2cccs2)[n+]([O-])c2ccccc21 | ? | 0.4% | 11.6µM* | ? | 16.4µM* | 22.5%
CC(O)c1nc2ccccc2n1Cc1ccccc1 (configuration not stated) | 1.7% | -18.5% | 4.2% | ? | -18.1% | -7.1%
CC1CCN(c2nc3ccccc3nc2C(C#N)C(=O)OC2CCCCC2)CC1 (configuration not stated) | 21.0% | ? | ? | · | 16.4µM* | -1.0%
CCOc1ccc2nc(N3CCC(C(=O)Nc4ccccc4CC)CC3)sc2c1 | · | · | 23.1µM* | -19.0% | ? | ·
S=c1[nH]nc(Cc2ccccc2)n1-c1ccccc1 | 6.3% | 11.2µM* | -11.2% | ? | -13.1% | 20µM*
Cc1cc(NC(=O)CCn2cnc3c2c(=O)n(C)c(=O)n3C)ccc1Br | · | · | · | 7.3% | · | ·
O=C1C[C@H](c2ccc(O)cc2)Oc2cc(O[C@@H]3O[C@H](CO)[C@@H](O)[C@H](O)[C@H]3O)cc(O[C@@H]3O[C@H](CO)[C@@H](O)[C@H](O)[C@H]3O)c21 | ? | · | 2.9% | -9.0% | 6.5% | ·
c1ccc(CCCN2CCN(c3ccccn3)CC2)cc1 | 23.7% | -9.1% | 0.3% | 4.47µM* | -9.3% | -3.3%
Fc1ccc(OCc2cc(-c3cccs3)on2)c(Br)c1 | · | · | · | -45.0% | · | ·
COc1ccc(Nc2nc(N)nc(CN3CCN(c4ccc(F)cc4)CC3)n2)cc1 | 0.0% | -1.2% | 14.6µM* | -17.9% | ? | 0.8%
COc1ccccc1N1CCN([C@@H]2[C@H](O)[C@H](CO)O[C@@H]2CN(Cc2ccc(F)cc2)Cc2ccc(F)cc2)CC1 | · | · | · | 28.2µM* | · | ·
Cc1ccc2cccc(N=Cc3c(C)[nH]n(-c4ccccc4)c3=O)c2n1 | -0.9% | 1µM* | ? | 17.3% | ? | 1µM*
Cc1ccc(C(=O)NC(Nc2ccc(C)c(C)c2)C(Cl)(Cl)Cl)cc1 (configuration not stated) | · | · | · | -5.6% | · | ·
CCc1cc(-c2nc(N)ncc2-c2csc(C)n2)c(O)cc1OC | -4.6% | 21.2% | ? | -10.7% | -3.0% | 5.8%
CCOc1ccc(NC(=O)CN(c2ccccc2OCC)S(=O)(=O)c2ccccc2)cc1 | · | · | 18.4µM* | -17.1% | ? | ·
SMILES | ELG1 repair inh | RORgamma inh | DT40 TDP1 no CPT | ALOX12 inh | TDP1 cell CPT | Gal4-VP16 FLuc
CC(C)(C)C(=O)/C(=C/c1ccc(Cl)cc1)n1cncn1 | ? | ? | 5.17µM* | 0.0% | 5.8µM* | -20.3%
Cc1nccn1CCC(=O)NC1CCCc2c1cnn2-c1ccc(C(C)(C)C)cc1 (configuration not stated) | · | · | ? | -20.8% | -66.5% | ·
Nc1c(Br)cc(Br)c2c1-c1ccc([N+](=O)[O-])cc1C2 | · | · | -4.9% | ? | -21.8% | ·
Cc1ccc(NS(=O)(=O)c2ccc(OCC(=O)NCc3ccco3)cc2)cc1 | -19.7% | 30.8% | ? | ? | 18.4µM* | -4.1%
CC1(C)Cc2c(sc3nc(C4CC4)n(N)c(=O)c23)CO1 | -13.3% | 3.3% | ? | 1.5% | -20.4% | -8.7%
COc1cc(C)ccc1OCc1cc(C(=O)N(Cc2c(C)nn(C)c2C)C2CC2)no1 | ? | ? | 16.4µM* | -2.7% | ? | ?
NC(=O)NC(=O)CSCc1ccccc1 | · | · | · | -8.0% | · | ·
CCc1ccc2nc(N(CCN(CC)CC)C(=O)c3ccco3)sc2c1 | · | · | ? | ? | 20.6µM* | ·
C=CCn1c(SCC(=O)NCCOC)nnc1-c1cc2c(s1)CCC(CC)C2 (configuration not stated) | ? | 24.3% | 18.4µM* | -4.2% | ? | -6.1%
C/C(=N\NC(=O)c1ccccc1F)c1ccc(C#N)cc1 | ? | 15.1% | -11.3% | -3.6% | -1.5% | -16.8%
O=C1C(Cl)=C(Nc2ccc3cn[nH]c3c2)C(=O)c2ccccc21 | ? | 7.08µM* | 2.06µM* | ? | 1.64µM* | ?
Cc1ccc(S(=O)(=O)N2C[C@]3(O)C[C@@H]4C(=O)N(c5ccccc5)C(=O)[C@@H]4C[C@]3(OC(=O)NCc3ccco3)C2)cc1 | · | · | -29.1% | -20.8% | -0.7% | ·
O=C1NC(c2ccccc2Cl)Nc2ccccc21 (configuration not stated) | -7.2% | 5.9% | 18.4µM* | 0.0% | ? | 0.0%
CCOC(=O)N1CCN(c2ncc3c(n2)CC(/C=C/c2ccccc2)CC3=O)CC1 (configuration not stated) | · | · | · | 14.4% | · | ·
Cc1ccc(-c2nc(Cn3nnc(-c4ccccc4C)n3)cs2)cc1 | · | · | · | 9.1% | · | ·
O=C(NCc1ccco1)c1cc(S(=O)(=O)N2CCCc3ccccc32)ccc1Cl | -9.8% | 9.5% | 13µM* | -12.2% | 14.6µM* | -0.1%
O=C(Nc1cc(Cl)c(Cl)cc1Cl)c1ccc(-c2ccccc2)cc1 | · | · | · | 13.2% | · | ·
COc1cc2c(cc1OC)CN(c1nc(CN3CCCC3)nc3sc(C)c(C)c13)CC2 | ? | ? | ? | -15.4% | -22.5% | -6.5%
Cc1ccc(Nc2c(-c3ccc(C)cc3)nc3ccc(C)cn23)cc1 | · | · | ? | -25.1% | ? | ·

Screening data (PubChem)
